Tested on: STK36
Details: concentration: 1 μM, replicates: in singlicate; n = 1
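Further: KINOMEscan kinase panel screen.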

Going from `CC(C)c1nc(-c2cccc(NS(=O)(=O)c3c(F)cccc3F)c2F)c(-c2ccnc(Nc3ccc(N4CCOCC4)nc3)n2)s1` [GSK2008607] to `COc1ccc(CNC(=O)NC2CCN(c3ccnc(Nc4ccc(F)cc4)n3)CC2)cc1` [GSK1379788], the “%Inh” value falls from 100% to 0%.

`C[C@@H]1CC[C@@H](C(=O)Nc2ccccc2)CN1c1cc(-c2ccc3c(N)n[nH]c3c2)nc(N)n1` [GSK2286062] was tested, and the “%Inh” value was 0%.

Tested on: STK39
Details: concentration: 1 μM, replicates: in singlicate; n = 1

Compared with `c1ccc(Oc2ccc(Nc3ccnc4cc(-c5ccc(CNCCN6CCOCC6)o5)ccc34)cc2)nc1` [GW567145], `CN(C)Cc1ccc(-c2ccc3c(Nc4ccc(Oc5ccccn5)cc4)ccnc3c2)o1` [GW567148] is lower in “%Inh” value: 1% for the first, 0% for the second.

Compared with `Cn1cc(-c2[nH]c3cc(NC(=O)[C@H](N)C4CCCCC4)cc4c3c2C=NNC4=O)cn1`, `C[C@@H]1CC[C@@H](C(=O)Nc2ccccc2)CN1c1cc(-c2ccc3c(N)n[nH]c3c2)nc(N)n1` [GSK2286062] is lower in “%Inh” value: 59% for the first, 0% for the second.

Compared with `O=C(Nc1cccc(-c2nn3ccccc3c2-c2ccnc(Nc3cccc(F)c3)n2)c1)c1c(F)ccc(F)c1Cl` [GSK357952], `COc1cc(Nc2nccc(-c3c(-c4cccc(NC(=O)c5c(F)cccc5F)c4)nn4ccccc34)n2)cc(OC)c1OC` [GSK323521] is lower in “%Inh” value: 35% for the first, 8% for the second.

Compared with `Cc1ccc(C)c(NC(=O)NC2CCN(c3ccnc(Nc4ccc(F)cc4)n3)C2)c1` (stereo not shown) [GSK1379720], `O=C(Nc1ccccc1F)NC1CCN(c2ccnc(Nc3ccc(F)cc3)n2)CC1` [GSK1379800] is lower in “%Inh” value: 10% for the first, 0% for the second.

First: O=C(Nc1n[nH]c2cc(-c3ccoc3)ccc12)C1CC1 [SB-738481]
Second: O=C(Nc1n[nH]c2nc(-c3ccc(O)cc3)ccc12)C1CC1 [SB-710363]
The “%Inh” value of the first is lower: 1% for the first, 18% for the second.

First: COc1cccc(C(=O)Nc2cccc(Oc3ccc4nc(NC(=O)C5CC5)cn4n3)c2)c1
Second: COc1ccc(Nc2nccc(N3CCC(NC(=O)Nc4cccc(OC)c4)C3)n2)cc1 (stereo not shown) [GSK1379742]
The “%Inh” value of the first is lower: 0% for the first, 5% for the second.

Going from `Cc1ccc(S(=O)(=O)Nc2ccc(Nc3nccc(Nc4cccc5[nH]ncc45)n3)cc2)cc1` [GSK581271] to `Cl.c1ccc(-c2ccc3c(Nc4ccc5[nH]ncc5c4)ccnc3c2)nc1` [GW440137], the “%Inh” value rises from 1% to 6%.

First: Nc1ncc(-c2ccc3nccc(-c4ccncc4)c3c2)cc1S(=O)(=O)N1CCOCC1 [GSK1627798]
Second: O=c1[nH]cc(-c2ccc(N3CCOCC3)cc2)c2sc(-c3cn[nH]c3)cc12 [GSK2276055]
The “%Inh” value of the first is lower: 0% for the first, 3% for the second.

First: CC(=O)Nc1nc2cnc(Nc3cc(NC(=O)c4cccc(C5(C#N)CC5)c4Cl)ccc3C)nc2s1
Second: CC(=O)N1CCN(c2ccc(Nc3nccc(-c4sc(C(C)C)nc4-c4cccc(NS(=O)(=O)c5cccc(Cl)c5)c4)n3)cn2)CC1 [GSK1660437]
The “%Inh” value of the first is lower: 0% for the first, 19% for the second.

Going from `Cl.Cl.NCC(NC(=O)c1cc(-c2ccccc2)c(-c2ccnc3[nH]ccc23)s1)c1ccccc1` (stereo not shown) [GSK1321561] to `Cl.c1ccc(-c2ccc3c(Nc4ccc5[nH]ccc5c4)ccnc3c2)nc1` [GW440138], the “%Inh” value falls from 8% to 0%.

First: COc1cccc(C2=C(Nc3ccc(Cl)c(C(=O)O)c3)C(=O)NC2=O)c1 [SB-390769]
Second: Cl.NC(=O)c1cccc(Nc2nccc(Nc3ccc(Oc4c(Cl)cccc4Cl)c(Cl)c3)n2)c1 [GW659009]
The “%Inh” value of the first is higher: 13% for the first, 0% for the second.

Going from `Cn1cc(-c2ccc3c(c2)CCN3C(=O)Cc2cccc(F)c2)c2c(N)ncnc21` [GSK2603358] to `CCc1ccc(-c2ccc3c(c2)-c2c(cnn2C)S(=O)(=O)N3C)cc1`, the “%Inh” value falls from 12% to 0%.

Going from `CN1CCN(CCCNc2nccc(-c3c(-c4ccc(F)cc4)nn4cc(C(F)(F)F)ccc34)n2)CC1` [GW621581] to `Clc1ccc(-c2nn3ncccc3c2-c2ccnc(Nc3ccc4c(c3)OCCO4)n2)cc1` [GW829116], the “%Inh” value falls from 3% to 0%.

First: Cc1ccc(C(=O)Nc2ccc(Nc3ccnc4cc(-c5nccs5)ccc34)cc2O)cc1.Cl [GW494702]
Second: Oc1cc(Nc2ccnc3cc(I)ccc23)ccc1F [GW552771]
The “%Inh” value of the first is lower: 0% for the first, 21% for the second.

Compared with `CC(C)(C)c1ccc2nccc(Nc3cccc(O)c3)c2c1` [GW856795], `c1ccc(-c2n[nH]cc2Nc2ccnc3ccccc23)nc1` [GW694077] is lower in “%Inh” value: 14% for the first, 8% for the second.

`Nc1n[nH]c2cnc(-c3ccccc3)cc12` [SB-642124] and `c1ccc(-c2cnc3nccnn23)cc1` [AH20685] are the same in “%Inh” value: 0% for the first, 0% for the second.

First: C[C@@H](Oc1cc(-n2cnc3cc(-c4ccnc(NCCS(C)(=O)=O)c4)ccc32)sc1C(N)=O)c1ccccc1Cl [GSK907232]
Second: CC(C)c1nc(-c2cccc(NS(=O)(=O)c3c(F)cccc3F)c2F)c(-c2ccnc(Nc3ccc(N4CCOCC4)nc3)n2)s1 [GSK2008607]
The “%Inh” value of the first is lower: 13% for the first, 48% for the second.

`COc1cc(Nc2ncc3c(C)nc(-c4cc5ccccc5[nH]4)n3n2)cc(OC)c1OC` [GW869516] and `COc1ccc(-c2coc3ccc(-c4nnc(SCc5ccc(OC)c(C(F)(F)F)c5)o4)cc23)cc1` are the same in “%Inh” value: 0% for the first, 0% for the second.

For `COc1ccc(CNC(=O)NC2CCN(c3ccnc(Nc4ccc(F)cc4)n3)CC2)cc1` [GSK1379788], the “%Inh” value was 0%.
